Source: PubChem BioAssay
Calls of active or inactive are those of the source.

Experiments:
[1] = small molecules captured by biotinylated probe aFSTL3 – biochemical, small-molecule microarray, fluorescence 635/667, stem cell growth factor project, primary screen (AID 1064); details: higher = more signal;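 further: measures binding of the biotinylated anti-FSTL3 antibody to printed compounds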
[2] = binders from COS7 lysate, DM2A8 probe, primary screen, torsin A project, cell lysate, small-molecule microarray, fluorescence 635/667 (AID 1065); details: higher = more signal, COS7 lysate expressing mutant human TOR1A
[3] = small molecules captured by biotinylated probe aFGF2 – biochemical, small-molecule microarray, fluorescence 635/667, stem cell growth factor project, primary screen (AID 1067); details: higher = more signal;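 further: measures binding of biotinylated aFGF2 protein to printed compounds on slides; z-score merges feature fluorescence and signal-to-noise across triplicate slides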
[4] = small molecules captured by biotinylated probe aFGF10 – biochemical, small-molecule microarray, fluorescence 635/667, stem cell growth factor project, primary screen (AID 1071); details: higher = more signal;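 further: score merges 667 nm spot intensity and signal to noise from triplicate slides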
[5] = biological target: Neurogenic locus notch homolog protein 2 (Homo sapiens) (UniProt Q04721); assay: small molecules binding Notch2 protein – biochemical, small-molecule microarray, 635 nm fluorescence, stem cell growth factors, primary screen (AID 1073); details: higher = more signal
Chain of Neurogenic locus notch homolog protein 2 (Homo sapiens) (Q04721 whole entry, looked up, canonical isoform): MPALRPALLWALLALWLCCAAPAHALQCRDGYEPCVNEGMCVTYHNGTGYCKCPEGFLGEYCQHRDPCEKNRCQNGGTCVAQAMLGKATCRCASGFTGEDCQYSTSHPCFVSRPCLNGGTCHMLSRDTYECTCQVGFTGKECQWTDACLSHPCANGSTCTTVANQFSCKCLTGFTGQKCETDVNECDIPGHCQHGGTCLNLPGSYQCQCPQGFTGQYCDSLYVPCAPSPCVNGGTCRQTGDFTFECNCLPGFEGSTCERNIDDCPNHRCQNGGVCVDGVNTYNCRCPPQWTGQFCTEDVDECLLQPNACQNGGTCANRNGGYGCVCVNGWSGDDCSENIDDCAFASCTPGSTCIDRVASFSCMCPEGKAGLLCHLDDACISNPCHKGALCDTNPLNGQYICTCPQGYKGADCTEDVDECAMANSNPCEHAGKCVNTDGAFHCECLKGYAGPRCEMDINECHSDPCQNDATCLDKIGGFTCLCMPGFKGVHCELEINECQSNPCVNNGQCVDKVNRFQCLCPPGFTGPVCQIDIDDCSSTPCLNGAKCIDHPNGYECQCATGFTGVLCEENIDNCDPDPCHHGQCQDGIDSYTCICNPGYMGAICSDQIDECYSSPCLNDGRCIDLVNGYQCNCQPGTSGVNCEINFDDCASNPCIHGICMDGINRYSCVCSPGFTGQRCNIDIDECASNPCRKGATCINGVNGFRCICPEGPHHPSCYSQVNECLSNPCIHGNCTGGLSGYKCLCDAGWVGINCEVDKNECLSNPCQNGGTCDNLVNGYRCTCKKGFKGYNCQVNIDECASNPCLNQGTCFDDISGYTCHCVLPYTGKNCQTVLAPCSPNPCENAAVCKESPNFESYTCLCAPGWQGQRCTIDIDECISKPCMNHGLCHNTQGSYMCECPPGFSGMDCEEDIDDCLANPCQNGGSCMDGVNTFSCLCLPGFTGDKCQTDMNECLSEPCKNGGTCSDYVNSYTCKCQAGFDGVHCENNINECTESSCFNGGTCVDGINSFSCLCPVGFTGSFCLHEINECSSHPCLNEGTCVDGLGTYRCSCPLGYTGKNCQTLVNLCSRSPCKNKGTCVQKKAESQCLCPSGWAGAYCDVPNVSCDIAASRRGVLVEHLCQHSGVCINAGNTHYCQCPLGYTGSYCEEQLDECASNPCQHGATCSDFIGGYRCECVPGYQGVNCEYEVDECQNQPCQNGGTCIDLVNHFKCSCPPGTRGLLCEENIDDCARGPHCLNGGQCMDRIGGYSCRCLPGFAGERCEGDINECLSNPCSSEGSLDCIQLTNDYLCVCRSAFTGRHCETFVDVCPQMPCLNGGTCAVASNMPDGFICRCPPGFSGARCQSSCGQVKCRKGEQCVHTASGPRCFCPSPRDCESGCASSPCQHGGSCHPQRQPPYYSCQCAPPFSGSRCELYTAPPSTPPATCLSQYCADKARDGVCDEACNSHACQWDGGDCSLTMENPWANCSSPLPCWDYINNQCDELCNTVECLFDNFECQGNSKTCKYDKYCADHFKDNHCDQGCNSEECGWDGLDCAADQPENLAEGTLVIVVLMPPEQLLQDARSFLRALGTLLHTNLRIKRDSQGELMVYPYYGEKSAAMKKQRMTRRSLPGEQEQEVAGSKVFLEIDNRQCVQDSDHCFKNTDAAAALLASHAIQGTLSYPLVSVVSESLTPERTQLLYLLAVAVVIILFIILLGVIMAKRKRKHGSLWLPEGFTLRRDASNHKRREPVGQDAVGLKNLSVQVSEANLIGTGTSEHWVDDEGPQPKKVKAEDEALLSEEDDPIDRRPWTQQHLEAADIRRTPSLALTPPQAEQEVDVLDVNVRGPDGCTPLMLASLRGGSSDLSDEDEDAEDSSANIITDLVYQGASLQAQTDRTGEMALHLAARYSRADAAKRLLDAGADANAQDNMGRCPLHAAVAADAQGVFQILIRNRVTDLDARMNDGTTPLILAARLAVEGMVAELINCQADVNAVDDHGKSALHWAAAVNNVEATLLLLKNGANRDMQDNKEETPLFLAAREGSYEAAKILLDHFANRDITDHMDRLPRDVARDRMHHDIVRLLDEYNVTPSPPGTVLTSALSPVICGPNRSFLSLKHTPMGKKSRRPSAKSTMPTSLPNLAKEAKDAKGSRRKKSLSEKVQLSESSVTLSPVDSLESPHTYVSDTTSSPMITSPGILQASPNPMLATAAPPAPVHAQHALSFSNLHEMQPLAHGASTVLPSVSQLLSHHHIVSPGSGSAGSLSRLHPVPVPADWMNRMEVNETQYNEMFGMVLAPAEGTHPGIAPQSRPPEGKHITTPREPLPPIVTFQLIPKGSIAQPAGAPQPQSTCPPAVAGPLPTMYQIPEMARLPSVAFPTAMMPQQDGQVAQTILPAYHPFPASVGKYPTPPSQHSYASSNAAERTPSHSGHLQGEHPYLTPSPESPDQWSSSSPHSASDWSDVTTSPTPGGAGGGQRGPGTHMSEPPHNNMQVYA

[6] = biological target: Pro-neuregulin-1, membrane-bound isoform (Homo sapiens) (UniProt Q02297); assay: small molecules binding neuregulin-1 protein – biochemical, small-molecule microarray, fluorescence 635/667, psychiatric disease protein project, primary screen (AID 1075); details: NRG1 binding, 635 nm fluorescence, higher = more signal;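 further: score combines 667 nm spot fluorescence with signal to noise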
Chain of Pro-neuregulin-1, membrane-bound isoform (Homo sapiens) (Q02297 whole entry, looked up, the tested form may be a part, canonical isoform): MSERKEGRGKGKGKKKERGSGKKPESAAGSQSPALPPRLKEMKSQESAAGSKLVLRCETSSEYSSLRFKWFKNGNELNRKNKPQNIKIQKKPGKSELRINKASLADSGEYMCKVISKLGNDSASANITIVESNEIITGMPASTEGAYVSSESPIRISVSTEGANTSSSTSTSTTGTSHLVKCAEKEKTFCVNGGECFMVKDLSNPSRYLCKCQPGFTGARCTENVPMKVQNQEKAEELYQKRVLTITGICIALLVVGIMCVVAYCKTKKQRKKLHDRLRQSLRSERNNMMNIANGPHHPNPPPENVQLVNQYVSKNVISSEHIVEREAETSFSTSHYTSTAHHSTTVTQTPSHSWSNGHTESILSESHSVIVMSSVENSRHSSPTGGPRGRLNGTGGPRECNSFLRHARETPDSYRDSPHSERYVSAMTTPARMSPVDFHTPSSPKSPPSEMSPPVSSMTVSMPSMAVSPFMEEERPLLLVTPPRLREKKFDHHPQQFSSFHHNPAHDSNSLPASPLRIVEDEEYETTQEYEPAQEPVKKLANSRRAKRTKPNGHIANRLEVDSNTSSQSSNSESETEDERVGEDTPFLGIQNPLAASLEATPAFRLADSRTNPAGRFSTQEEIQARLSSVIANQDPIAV

[7] = system: Neuregulin-1 EGF-like domain; assay: small molecules binding NRG1 EGF domain – biochemical, small-molecule microarray, 635 nm fluorescence, primary screen (AID 1081); details: higher = more signal;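 further: binding of the protein to compounds printed on small-molecule microarray slides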
[8] = FRG1 expression reporter modulators in myotubes – cell-based, C2C12 myotubes, firefly/Renilla luciferase, luminescence, FRG1 inhibition for FSHD, primary screen (AID 1084); details: FRG1 promoter luciferase, higher = more signal, called active from +8 up or from −8 down
[9] = small molecules captured by biotinylated probe aFST – biochemical, small-molecule microarray, fluorescence 635/667, stem cell growth factor project, primary screen (AID 1086); details: higher = more signal;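 further: score merges 667 nm fluorescence with signal-to-noise of each printed compound spot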
[10] = binders of probe aHhip on microarray, primary screen, stem cell growth factor project, biochemical, small-molecule microarray, fluorescence 635/667 (AID 1087); details: higher = more signal;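 further: score merges spot fluorescence at 667nm with spot signal to noise ratio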

| SMILES | composite z-score [1] | composite z-score [2] | composite z-score [3] | composite z-score [4] | composite z-score [5] | composite z-score [6] | composite z-score [7] | z-score [8] | composite z-score [9] | composite z-score [10] |
| --- | --- | --- | --- | --- | --- | --- | --- | --- | --- | --- |
| Cc1ccc(S[C@]2(C(=O)O)CC(=O)N(C(C)C)[C@@H]2c2ccc(CO)cc2I)cc1 | 1.83 | 1.16 | 0.0477 | -0.0395 | 0.175 | 1.89 | 1.16 | -0.974 (inactive) | 1.33 | -0.148 |
| Oc1ccc2cc[n+](Cc3sc4ccccc4c3Cl)cc2c1 | 0.997 | -0.466 | -0.0976 | -0.299 | -0.308 | -0.159 | 1.64 | 1.7 (inactive) | 0.031 | 0.16 |
| CCCCCN1CC=CC23O[C@@H]4/C=C\CCC(C)OC(=O)C4[C@H]2C(=O)N(C(C)CO)[C@@H]3C1=O (stereo not given in full) | -0.411 | -1.14 | -0.164 | -0.043 | -0.602 | 0.946 | 0.38 | -1.32 (inactive) | -0.258 | -0.268 |
| O=C(CS)NCCCCCCNC(=O)[C@@H]1C[C@@H]2C(=O)N[C@@H](Cc3ccccc3)C(=O)N2[C@@H]1c1cccc(OCCO)c1 | 0.0549 | 0.94 | 0.0589 | 0.956 | 1.08 | 0.659 | 1.23 | 3.09 (inactive) | 0.616 | -0.0994 |
| COc1ccc(CCNC(=O)[C@@]2(C)c3ccccc3C(=O)N(C(C)C)[C@H]2c2ccc(CO)cc2)cc1 | -0.182 | 0.39 | 0.0376 | 0.4 | 0.246 | 0.693 | 1.3 | -0.262 (inactive) | 0.933 | -0.394 |
| O=C(c1ccccc1)N1C(=O)[C@]2(COC(c3ccc(OCCCO)cc3)=N2)Cc2ccccc21 | 0.303 | 0.863 | 0.11 | 0.879 | 0.839 | 1.72 | 1.34 | 1.23 (inactive) | 0.647 | -0.266 |
| CC(C)C[C@@H]1NC(=O)[C@H](C(C)C)NC(=O)[C@@]23C(=O)N[C@@H](Cc4ccccc4)C2[C@H](C)[C@@]2(C)O[C@H]2C3/C=C/CC/C=C/CNC1=O (stereo not given in full) | -0.368 | 0.0032 | -0.144 | 0.518 | 0.729 | 0.133 | 1.02 | -0.537 (inactive) | 0.0815 | -0.0061 |
| CCCC[C@@H]1C[C@H]1[C@@H](NC(=O)c1ccco1)c1ccccc1C(F)(F)F | 2.82 | -0.108 | 0.806 | 0.0033 | 0.967 | 0.382 | -0.226 | 0.792 (inactive) | 2.87 | 3.61 |
| CC(C)NC(=O)[C@@]1(C)c2ccccc2C(=O)N(Cc2cc(C(F)(F)F)cc(C(F)(F)F)c2)[C@H]1c1ccc(CO)cc1 | 0.43 | -1.42 | -0.128 | -0.477 | -0.753 | 0.353 | 1.27 | -1.38 (inactive) | -0.213 | -0.374 |
| CCCCC(CC)C(O)C1C=CC2C(=O)N(Cc3ccccc3)C(=O)C2N1n1cnnc1 (stereo not given) | 0.168 | -0.367 | -0.0305 | 0.175 | 0.0048 | -0.343 | 1.1 | -0.302 (inactive) | 0.246 | -0.199 |
| Cc1nc2cc(Br)ccc2c(=O)o1 | -0.296 | -0.185 | -0.158 | 0.497 | 1.1 | 0.226 | 0.861 | 0.845 (inactive) | 1.04 | 0.0383 |
| CN(C)CCCCCCNC(=O)[C@H]1C[C@H]2C(=O)N[C@@H](CCCCN)C(=O)N2[C@H]1c1cccc(OCCO)c1 | 3.62 | 2.48 | 0.898 | 1.15 | 1.65 | 2.67 | 1.55 | 3.88 (inactive) | 3.58 | 3.28 |
| COC(=O)[C@@]1(Cc2ccc(OC)cc2)[C@H]2c3cc(C(=O)N4CCCC4)n(Cc4ccc(O)c(OC)c4)c3C[C@H]2CN1C(=O)c1ccccc1 | 1.41 | 1.14 | 0.694 | 0.777 | 1.1 | 1.83 | 1.1 | 0.665 (inactive) | 2.28 | 2.44 |
| C=CCN1C(=O)[C@@]2(Cc3ccccc31)N=C(c1ccc(OCCCO)cc1)O[C@H]2c1ccccc1 | 1.12 | 0.282 | 0.0085 | -0.112 | 1.01 | 1.24 | 1.23 | -2.07 (inactive) | 0.83 | -0.144 |
| COCCOC(=O)N1C(=O)[C@@]2(c3cc(C#CCC(C(=O)OC)C(=O)OC)ccc31)[C@H](C(=O)N1CCN(c3ncccn3)CC1)[C@H]1C(=O)O[C@H](c3ccccc3)[C@H](c3ccccc3)N1[C@@H]2c1ccccc1OCCO | -0.486 | 0.51 | 0.0247 | 0.86 | 1.32 | 0.841 | 1.27 | 0.131 (inactive) | 0.495 | -0.0346 |
| COc1cc2c(cc1OC)CN(C(=O)[C@H]1[C@@H]3C(=O)O[C@@H](c4ccccc4)[C@@H](c4ccccc4)N3[C@@H](c3ccc(O)cc3)[C@]13C(=O)Nc1ccc(C#CCCO)cc13)CC2 | 0.0257 | 0.322 | -0.0659 | 0.519 | 0.0774 | 1.63 | 1.28 | -0.845 (inactive) | -0.0227 | -0.125 |
| COc1cc(Br)cc(C(O)C2C=CC3C(=O)N(C)C(=O)C3N2N2CCCCC2)c1OC (stereo not given) | 0.0974 | -1.02 | -0.053 | -0.207 | 0.224 | 0.818 | 1.31 | 0.876 (inactive) | 0.347 | 0.0677 |
| [N-]=[N+]=Nc1ccccc1[C@H]1OC(c2ccc(OCCCO)cc2)=N[C@@]1(CCS(=O)(=O)c1ccccc1)C(=O)NCC(O)CO (stereo not given in full) | 0.408 | 0.652 | 0.0367 | 0.543 | 1.35 | 1.75 | 1.3 | 5.85 (inactive) | 1.1 | -0.283 |
| C=CCC(OC(C)=O)[C@@H]1[C@@H](N(Cc2cc3ccccc3o2)C(=O)c2cccc3ccccc23)c2cc(OCCCO)ccc2N1C(=O)c1ccc(-c2ccccc2)cc1 (stereo not given in full) | 0.118 | -0.203 | -0.108 | 0.0904 | 0.0918 | 0.142 | -0.164 | -0.408 (inactive) | 0.101 | -0.137 |
| COc1ccc(C(O)C2C=CC3C(=O)N(Cc4ccccc4)C(=O)C3N2n2cnnc2)cc1OCc1ccccc1 (stereo not given) | -0.0405 | -0.209 | -0.0996 | 0.193 | -0.0176 | 0.834 | 0.613 | 0.364 (inactive) | 0.777 | -0.0296 |
| O=C1O[C@H](c2ccccc2)[C@H](c2ccccc2)N2[C@H]1[C@@H](C(=O)N1CCCCCCC1)[C@]1(C(=O)Nc3ccc(C#CC4=CCCCC4)cc31)[C@H]2c1ccc(OCCO)cc1 | 3.55 | 2.01 | 0.917 | 0.965 | 1.6 | 2.38 | 1.3 | 0.677 (inactive) | 3.36 | 3.42 |
| NC(=O)NCC#Cc1ccc2c(c1)[C@]1(C(=O)N2)[C@H](C(N)=O)[C@H]2C(=O)O[C@H](c3ccccc3)[C@H](c3ccccc3)N2[C@@H]1c1ccc(O)cc1 | 1.41 | -0.0275 | -0.0413 | -0.166 | -0.723 | 1.14 | -0.22 | -0.0861 (inactive) | 0.752 | 1.15 |
| C=CCNC(=O)[C@@H]1[C@H]2C(=O)O[C@H](c3ccccc3)[C@H](c3ccccc3)N2[C@H](c2ccc(O)cc2)[C@@]12C(=O)N(C(=O)OCCOC)c1ccc(C#CCNC(N)=O)cc12 | 0.2 | 0.383 | 0.0793 | 0.714 | 0.211 | 1.22 | 0.955 | -0.989 (inactive) | 1.15 | -0.311 |
| COc1ccccc1CN1C(=O)c2ccccc2[C@@]2(Cc3ccccc3N(CC(C)C)C2=O)[C@@H]1c1ccc(CO)cc1 | -0.211 | -0.44 | -0.0543 | 0.134 | -0.304 | -0.0503 | -0.738 | -0.0845 (inactive) | -0.595 | -0.0994 |
| [N-]=[N+]=NCc1ccccc1[C@@H]1OC(c2ccc(OCCCO)cc2)=N[C@]1(Cc1ccccc1)C(N)=O | 0.0286 | -0.187 | 0.0062 | 0.98 | 1.6 | 1.99 | 1.29 | 2.02 (inactive) | 1.35 | -0.249 |
| CN(C)C(=O)[C@@]1(CCS(=O)(=O)c2ccccc2)COC(c2ccc(OCCCO)cc2)=N1 | 0.578 | -0.149 | 0.127 | 0.568 | 0.331 | 1.8 | 1.36 | -2.05 (inactive) | 0.47 | -0.141 |
| CCC(CC)C(O)C1C=CC2C(=O)NC(=O)C2N1Nc1ccc(Cl)cc1Cl (stereo not given) | 0.494 | 0.318 | 0.133 | 0.309 | 1.42 | 0.971 | 1.08 | -1.71 (inactive) | 0.812 | 0.0749 |
